From PubChem BioAssay
A number with no mark means an inactive call. Active and inactive are the calls of the source. Cut-off read from the data, not from the text of the source, unless noted: active = inhibition above about 28%; inactive = the rest.

Columns and labels:
[1] = StAR promoter reporter inhibitors, counter-screen for LRH-1 inverse agonist project, cell-based, luminescence, high throughput (AID 651611); conditions: StAR promoter luciferase reporter counterscreen, at 3.6 µM, stronger effect = higher value
[2] = target: Nuclear receptor subfamily 5 group A member 2 (Homo sapiens) (UniProt O00482); experiment: LRH-1 (NR5A2) inverse agonists, retest, confirmation, cell-based, luminescence (AID 651613; in the data active = inhibition above about 42%;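 note: HEK293T cells co-transfected with LRH-1 and StAR promoter luciferase reporter; 0% = vehicle wells and 100% = parental cells lacking receptor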); conditions: cell-based LRH-1 luciferase reporter, inverse agonism; at 3.6 µM; stronger effect = higher value
[3] = target: Steroidogenic factor 1 (Homo sapiens) (UniProt Q13285); experiment: SF1 (NR5A1) inverse agonists, counter-screen for LRH-1 inverse agonist project, cell-based, luminescence, high throughput (AID 651614; in the data active = inhibition above about 44%;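 note: cells cotransfected with StAR promoter reporter and SF1 expression vector; 0% = vehicle on cells with receptor and 100% = vehicle on cells lacking receptor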); conditions: cell-based SF1 luciferase reporter, at 3.6 µM, stronger effect = higher value
[4] = VP16 transactivation reporter inhibitors, counter-screen for LRH-1 inverse agonist project, cell-based, luminescence, high throughput (AID 651615; in the data active = inhibition above about 33%); conditions: Gal4-VP16 luciferase reporter cells, at 3.6 µM, stronger effect = higher value

Sequence of Steroidogenic factor 1 (Homo sapiens) (Q13285 whole entry, looked up, the tested form may be a part): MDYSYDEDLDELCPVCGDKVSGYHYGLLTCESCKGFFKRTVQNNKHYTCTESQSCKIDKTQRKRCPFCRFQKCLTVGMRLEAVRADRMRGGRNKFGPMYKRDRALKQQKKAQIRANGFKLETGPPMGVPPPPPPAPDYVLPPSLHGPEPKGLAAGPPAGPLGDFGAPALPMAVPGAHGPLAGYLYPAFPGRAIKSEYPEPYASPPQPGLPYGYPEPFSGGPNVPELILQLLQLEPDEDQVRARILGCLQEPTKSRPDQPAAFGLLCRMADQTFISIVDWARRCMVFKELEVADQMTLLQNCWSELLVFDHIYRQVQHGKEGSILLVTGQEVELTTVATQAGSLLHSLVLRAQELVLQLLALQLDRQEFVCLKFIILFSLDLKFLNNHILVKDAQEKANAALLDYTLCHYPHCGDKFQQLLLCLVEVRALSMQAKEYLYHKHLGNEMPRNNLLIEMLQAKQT
Sequence of Nuclear receptor subfamily 5 group A member 2 (Homo sapiens) (O00482 whole entry, looked up): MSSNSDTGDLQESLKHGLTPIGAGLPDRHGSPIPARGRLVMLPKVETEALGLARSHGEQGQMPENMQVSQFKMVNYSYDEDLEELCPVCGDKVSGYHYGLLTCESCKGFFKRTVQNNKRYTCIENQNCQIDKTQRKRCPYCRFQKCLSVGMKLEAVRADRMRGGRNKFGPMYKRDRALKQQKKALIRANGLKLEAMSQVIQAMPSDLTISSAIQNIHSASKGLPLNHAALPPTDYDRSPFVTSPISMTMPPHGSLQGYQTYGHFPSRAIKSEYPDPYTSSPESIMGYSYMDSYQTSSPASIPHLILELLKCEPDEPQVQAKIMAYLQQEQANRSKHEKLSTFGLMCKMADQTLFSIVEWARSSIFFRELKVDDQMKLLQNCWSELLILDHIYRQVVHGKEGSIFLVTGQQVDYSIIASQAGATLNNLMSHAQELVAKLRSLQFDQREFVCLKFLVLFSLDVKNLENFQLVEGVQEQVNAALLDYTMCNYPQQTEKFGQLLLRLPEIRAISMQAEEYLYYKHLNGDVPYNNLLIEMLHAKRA

For COc1cc2c(=O)[nH]c3cc([N+](=O)[O-])ccc3c2cc1[N+](=O)[O-], the inhibition [1] was -3.92%, the inhibition [2] was 64.6% (active) and the inhibition [3] was 56.6% (active). The inhibition [4] was -22.2%.
With COc1ccc(C2=Nn3c(nnc3-c3ccccc3OC)SC2)cc1OC1CCOC1 (centres undefined) the inhibition [1] was 54.4% (active), the inhibition [2] was 69.1% (active) and the inhibition [3] was 71.1% (active). It also gave an inhibition [4] of 19.3%.
For CC(C)c1cc(NC(=O)CCl)on1, the inhibition [1] was 35.2% (active), the inhibition [2] was 47.4% (active) and the inhibition [3] was 51.9% (active). For the same compound, the inhibition [4] was -11.4%.
For COC(=O)C1(C)Nc2ccccc2C(=O)N1c1ccccc1C (centres undefined), the inhibition [1] was 2.27%, the inhibition [2] was 16% and the inhibition [3] was 0.53%. For the same compound, the inhibition [4] was 7.07%.
With O=C(Nc1ccc(Nc2ccccc2)cc1)c1cc([N+](=O)[O-])ccc1Cl the inhibition [1] was 6%, the inhibition [2] was 52.7% (active) and the inhibition [3] was 53.4% (active). For the same compound, the inhibition [4] was 9.35%.
For CNc1c2cccc(C)c2nc2c(C(=O)NCCN(C)C)cccc12, the inhibition [1] was 80.3% (active), the inhibition [2] was 109% (active) and the inhibition [3] was 98% (active). The inhibition [4] was 74.7% (active).
With CCCn1c(NC(=O)c2ccc([N+](=O)[O-])o2)nc2ccccc21 the inhibition [1] was 18.9%, the inhibition [2] was 51.3% (active) and the inhibition [3] was 21.2%. The inhibition [4] was -2.27%.
In the case of Cc1ccc2nc(-c3ccc(NS(C)(=O)=O)cc3)cc(-c3ccccc3)c2c1, the inhibition [1] is reported as 8.04%, the inhibition [2] is reported as 51.1% (active) and the inhibition [3] is reported as 51.8% (active). For the same compound, the inhibition [4] was -2.14%.
In the case of COc1cc(C2CC(=O)c3c([nH]c(C(=O)OCCOC(C)C)c3C)C2)cc(OC)c1OC (centres undefined), the inhibition [1] is reported as 24.2%, the inhibition [2] is reported as 40% and the inhibition [3] is reported as 56.8% (active). The inhibition [4] was 43.3% (active).
For COC(=O)c1ccc(NC(=O)CSc2nncn2-c2cccnc2)cc1, the inhibition [1] was -6.12%, the inhibition [2] was 44.6% (active) and the inhibition [3] was 34.3%. The inhibition [4] was 0.63%.
In the case of CC(C)(C)c1ccc(C(=O)Nc2ccc(C(=O)NCc3cccnc3)cc2)cc1, the inhibition [1] is reported as 82.1% (active), the inhibition [2] is reported as 90.4% (active) and the inhibition [3] is reported as 93.2% (active). For the same compound, the inhibition [4] was 61% (active).
For CCCn1c(=NC(=O)CCS(=O)(=O)c2ccccc2)sc2cc(S(N)(=O)=O)ccc21, the inhibition [1] was 1.11%, the inhibition [2] was 32.3% and the inhibition [3] was 31.1%. For the same compound, the inhibition [4] was -13.8%.
With O=C(Cn1ncc(Cl)c(Cl)c1=O)Nc1ccc2c(c1)OCO2 the inhibition [1] was -10.7%, the inhibition [2] was 38.1% and the inhibition [3] was 47.4% (active). It also gave an inhibition [4] of -13.7%.
With Cc1sc2ncnc(NCC(O)c3ccc([N+](=O)[O-])cc3)c2c1C (centres undefined) the inhibition [1] was 15.4%, the inhibition [2] was 51.7% (active) and the inhibition [3] was 53.5% (active). For the same compound, the inhibition [4] was 42.1% (active).
For COc1ccccc1NC(=O)c1ccc(NC(=O)CSc2nnnn2C)cc1, the inhibition [1] was 4.14%, the inhibition [2] was 59% (active) and the inhibition [3] was 55.5% (active). It also gave an inhibition [4] of -1.96%.
With CCCc1cc(=O)oc2cc(OCC(=O)NCc3ccccn3)ccc12 the inhibition [1] was 10.6%, the inhibition [2] was 55.5% (active) and the inhibition [3] was 59.1% (active). It also gave an inhibition [4] of -9.39%.
For COc1cc2c3c(cccc3c1)C(=O)N(CCN1CCCC1)C2=O, the inhibition [1] was 12.7%, the inhibition [2] was 72.8% (active) and the inhibition [3] was 49.7% (active). The inhibition [4] was 70.9% (active).
With CN(CC(=O)Nc1ccc(N2CCOCC2)cc1)CC(=O)Nc1ccc(N2CCOCC2)cc1 the inhibition [1] was 4.02%, the inhibition [2] was 52.1% (active) and the inhibition [3] was 54.2% (active). It also gave an inhibition [4] of -8.87%.
For CC1(C(=O)NCc2ccco2)Cc2c(-c3ccccc3)ccnc2O1 (centres undefined), the inhibition [1] was 42% (active), the inhibition [2] was 36.3% and the inhibition [3] was 59% (active). The inhibition [4] was 26.6%.
With CCNc1nc(-c2sc(NC(=O)C(C)(C)C)nc2C)c(-n2cc(-c3ccccc3)nn2)s1 the inhibition [1] was 60.9% (active), the inhibition [2] was 27.6% and the inhibition [3] was 41.4%. The inhibition [4] was 35.7% (active).
For Cc1ccc[n+](CC(=O)Nc2ccc([N+](=O)[O-])cc2)c1, the inhibition [1] was 12.6%, the inhibition [2] was 63.1% (active) and the inhibition [3] was 57% (active). For the same compound, the inhibition [4] was -13.3%.
With COc1ccc(CCNC(=O)CSc2nnc(CNc3ccc(Cl)cc3)o2)cc1OC the inhibition [1] was 1.3%, the inhibition [2] was 48.7% (active) and the inhibition [3] was 38.9%. It also gave an inhibition [4] of -2.14%.
CCn1c(=S)sc2c(=O)n(CC(=O)Nc3ccc(OC)c(Cl)c3)c(C)nc21 gave an inhibition [1] of 6%, an inhibition [2] of 33.4% and an inhibition [3] of 24.9%. For the same compound, the inhibition [4] was 4.75%.
With NS(=O)(=O)c1ccc(CCNC(=O)COc2ccc3c4c(c(=O)oc3c2)CCC4)cc1 the inhibition [1] was 13.4%, the inhibition [2] was 41.7% (active) and the inhibition [3] was 38.2%. It also gave an inhibition [4] of -15.4%.
With CC1CCC2(CC1)NC(=O)N(CC(=O)Nc1ccc(N3CCOCC3)cc1)C2=O (centres undefined) the inhibition [1] was 11.8%, the inhibition [2] was 45.8% (active) and the inhibition [3] was 37.4%. For the same compound, the inhibition [4] was -8.77%.
COc1cc(N)c2ncccc2c1Cl showed an inhibition [1] of -0.07%, an inhibition [2] of 17.4% and an inhibition [3] of 11.9%. For the same compound, the inhibition [4] was 10.7%.
